“And” between values parts separate entries of the source, which are not always exact repeats. Equal entries are not always repeated. Structures can show the parent of a compound that is named as a salt.
Legend:
Test in all cases: cell viability relative to vehicle control; higher = less cytotoxic
Settings in all cases: 10 µM
K562 = tested on: K562
Outline: (§1)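 CRISPR-edited SRSF2 P95 mutant and isogenic wild-type clones of four leukaemia lines were screened against Selleck bioactive, kinase and epigenetic probe libraries, with identity-inconsistent compounds removed. Compounds were acoustically dispensed into 384-well plates at a single 10 µM dose, with 2000 cells in 50 µL medium per well. After 48 h, supernatant was removed and CellTiter-Glo luminescence was read. Viability was expressed as percent of the on-plate DMSO vehicle control, analysed in Genedata Screener.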

MARIMO = tested on: MARIMO
Outline: as §1

MOLM14 = tested on: MOLM14
Outline: as §1

OCI-AML2 = tested on: OCI-AML2
Outline: as §1

Row | SMILES | cell viability (K562; SRSF2 genotype: SRSF2 P95H/wt) | cell viability (K562; SRSF2 genotype: SRSF2 wt/wt) [%] | cell viability (MARIMO; SRSF2 genotype: SRSF2 P95H/wt) [%] | cell viability (MARIMO; SRSF2 genotype: SRSF2 wt/wt) [%] | cell viability (MOLM14; SRSF2 genotype: SRSF2 P95H/wt) [%] | cell viability (MOLM14; SRSF2 genotype: SRSF2 wt/wt) [%] | cell viability (OCI-AML2; SRSF2 genotype: P95H/wt) [%] | cell viability (OCI-AML2; SRSF2 genotype: wt/wt) [%]
1 | COc1ccc2[nH]c(=O)oc2c1 [Coixol] | 94.8% and 103% | 95 | 97.8 | 96.3 | 103 | 98.2 | 102 | 93.9
2 | CCc1cccc(CC)c1NC(=O)N1Cc2[nH]nc(NC(=O)c3ccc(N4CCN(C)CC4)cc3)c2C1 | 29.9% and 41.4% | 25.5 | 69.2 | 70.3 | 19.8 | 13.4 | 12.8 | 23.3
3 | Nc1ccc(/C=C/C(=O)NCc2cc3cc(-c4ccc(C(=O)N5CCC(F)(F)CC5)cc4)cc(-c4ccc(F)cc4)c3o2)cn1 | 19.8% and 14.3% | 19.1 | 10 | 13.1 | 4.36 | 1.09 | 4.54 | 4.59
4 | CC(C)(C)c1cc(NC(=O)Nc2ccc(-c3cn4c(n3)sc3cc(OCCN5CCOCC5)ccc34)cc2)no1 [Quizartinib (AC220)] | 105% and 110% | 103 | 80.1 | 82.9 | 14.9 | 9.61 | 36.9 | 45.7
5 | CN1CCN(c2cccc(Nc3nc4c(-c5ccc(S(C)(=O)=O)cc5)cccn4n3)c2)CC1 | 68% and 76.9% | 70.5 | 67.1 | 67.8 | 3.24 | 3.52 | 11.9 | 22.6
6 | O=C(O)c1ccc(CN2CCC(CN[C@@H]3C[C@H]3c3ccccc3)CC2)cc1 | 98.9% and 101% | 95.4 | 92.3 | 91 | 98.7 | 87.2 | 78.3 | 91.6
7 | O=C(/C=C/n1cnc(-c2cc(C(F)(F)F)cc(C(F)(F)F)c2)n1)N1CC(F)(F)C1 | 27.6% and 15.9% | 11.8 | 35.7 | 36.6 | 2.44 | 1.55 | 1.41 | 2.6
8 | CN1C(N)=N[C@](C)(c2cc(NC(=O)c3ccc(F)cn3)ccc2F)CS1(=O)=O [Verubecestat (MK-8931) Trifluoroacetat] | 97.5% and 98.8% | 96.9 | 98.1 | 108 | 95.8 | 102 | 99.8 | 107
9 | COc1ccc(S(=O)(=O)Nc2nc(-c3cccc([N+](=O)[O-])c3)cs2)cc1OC | 104% and 99% | 92.7 | 97.4 | 112 | 93.3 | 100 | 95.4 | 108
10 | CS(=O)(=O)CCNCc1ccc(-c2ccc3ncnc(Nc4ccc(OCc5cccc(F)c5)c(Cl)c4)c3c2)o1 | 54.6% and 37% | 56.7 | 88.7 | 90.3 | 86.2 | 60.6 | 65 | 59.5
11 | Cc1cc(Nc2ncc(Cl)c(Nc3ccccc3S(=O)(=O)C(C)C)n2)c(OC(C)C)cc1C1CCNCC1 [Ceritinib (LDK378)] | 0.29% and 0.22% | 0.14 | 0.2 | 0.23 | 0.06 | 0.11 | -0.03 | 0.01
12 | O=C(Nc1cccnc1)N1CCC(Cc2cccc(Oc3ccc(C(F)(F)F)cn3)c2)CC1 | 42% and 43.6% | 44.4 | 43.6 | 35.1 | 51.2 | 28.9 | 38.3 | 27.1
13 | COc1ccc(CC(C)NCC(O)c2ccc(O)c(NC=O)c2)cc1 (stereo not drawn) [Formoterol hemifumarate] | 97.2% and 93.9% | 91.5 | 89.5 | 98.5 | 86.6 | 85.8 | 106 | 101
14 | C[C@@H]1CC[C@]2(C(=O)O[C@@H]3O[C@H](CO)[C@@H](O)[C@H](O)[C@H]3O)CC[C@]3(C)C(=CC[C@@H]4[C@@]5(C)CC[C@H](O)[C@@](C)(CO)[C@@H]5CC[C@]43C)[C@@H]2[C@]1(C)O [Pedunculoside] | 109% and 108% | 113 | 108 | 97.5 | 107 | 108 | 106 | 104
15 | Cc1cc(-c2ncc(CC(=O)Nc3ccc(-c4cnccn4)cn3)cc2C)ccn1 | 73.5% and 84.3% | 81.2 | 81.6 | 70 | 48.8 | 51.1 | 54.8 | 63.5
16 | COc1cc(NC(=O)c2ccc(-c3ccc(Cl)cc3)o2)cc(OC)c1 | 105% and 102% | 103 | 99 | 105 | 113 | 115 | 97.4 | 92.8
17 | CCc1c2c(nc3ccc(O)cc13)-c1cc3c(c(=O)n1C2)COC(=O)[C@]3(O)CC | 10.1% and 21.4% | 13.4 | 5.36 | 3.23 | 1.02 | 0.95 | 0.48 | 1.9
18 | OB1OCc2cc(F)ccc21 [Tavaborole (AN-2690)] | 88.2% and 85.6% | 84.3 | 85.4 | 87.8 | 82.8 | 85.1 | 87.8 | 82.8
19 | CCn1nc(C2CCN(C(=O)CCO)CC2)nc1-c1cnc(N)c(-c2nnc(C(C)(C)C)o2)n1 | 97.5% and 109% | 104 | 57.5 | 50.7 | 38.2 | 50.8 | 21.3 | 34.6
20 | CC(C)(C)NC[C@H](O)COc1nsnc1N1CCOCC1 [Timolol Maleate] | 98.8% and 98.3% | 97.4 | 101 | 106 | 99.3 | 103 | 103 | 109
21 | CCC1(c2ccccc2)C(=O)NCNC1=O [Primidone (Mysoline)] | 113% and 104% | 107 | 106 | 114 | 102 | 107 | 98 | 110
